# Laboratory results taken from publication PMC4336329 (PLoS ONE, 2015).
# In all, about 310,000 compounds went through this assay and about 14,000 (4.5%) showed an effect of 50% or more. The effect is printed as a negative number. For the sample, strong results were picked, then their nearest neighbours and some compounds at random.
# Target: human ether-à-go-go-related gene (hERG) potassium channel (human, UniProt Q12809)
# Experiment: primary screen, population patch clamp on CHO cells stably expressing hERG; higher = less effect of the substance
# 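Further: peak tail current of the secondary pulse compared with the same well before compound.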
# Sequence of human ether-à-go-go-related gene (hERG) potassium channel (Q12809 whole entry, looked up): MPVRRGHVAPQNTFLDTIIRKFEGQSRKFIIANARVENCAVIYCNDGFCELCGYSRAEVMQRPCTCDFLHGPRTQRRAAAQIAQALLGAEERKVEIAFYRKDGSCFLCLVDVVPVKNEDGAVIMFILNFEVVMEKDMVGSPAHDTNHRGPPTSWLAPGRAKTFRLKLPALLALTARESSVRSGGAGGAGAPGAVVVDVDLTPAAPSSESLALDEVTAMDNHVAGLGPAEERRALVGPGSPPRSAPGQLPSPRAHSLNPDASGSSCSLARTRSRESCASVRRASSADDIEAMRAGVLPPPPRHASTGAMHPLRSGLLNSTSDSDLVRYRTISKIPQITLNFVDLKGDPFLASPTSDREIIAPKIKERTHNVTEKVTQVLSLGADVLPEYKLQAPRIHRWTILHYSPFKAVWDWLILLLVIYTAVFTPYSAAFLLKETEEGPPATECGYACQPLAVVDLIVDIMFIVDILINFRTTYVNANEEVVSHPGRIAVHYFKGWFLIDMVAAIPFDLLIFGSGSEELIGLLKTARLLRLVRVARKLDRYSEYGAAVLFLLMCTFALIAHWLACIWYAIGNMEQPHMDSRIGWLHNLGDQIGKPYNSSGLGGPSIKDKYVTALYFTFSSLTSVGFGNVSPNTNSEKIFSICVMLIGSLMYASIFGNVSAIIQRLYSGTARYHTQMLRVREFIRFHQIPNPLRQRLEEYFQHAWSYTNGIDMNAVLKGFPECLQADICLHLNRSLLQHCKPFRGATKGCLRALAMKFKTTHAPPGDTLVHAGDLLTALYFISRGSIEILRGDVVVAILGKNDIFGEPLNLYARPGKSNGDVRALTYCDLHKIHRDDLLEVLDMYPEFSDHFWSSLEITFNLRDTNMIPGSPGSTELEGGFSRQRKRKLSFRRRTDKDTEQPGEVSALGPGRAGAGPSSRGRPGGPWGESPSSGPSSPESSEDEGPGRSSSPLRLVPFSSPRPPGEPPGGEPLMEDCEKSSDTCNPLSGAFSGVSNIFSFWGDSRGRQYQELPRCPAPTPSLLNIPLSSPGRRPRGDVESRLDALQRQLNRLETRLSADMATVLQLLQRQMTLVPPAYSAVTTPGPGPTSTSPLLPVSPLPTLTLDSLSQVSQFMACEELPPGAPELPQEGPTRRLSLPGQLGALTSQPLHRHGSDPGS
row,Compound,"hERG current change (%, negative = inhibition) at 10uM [%]"
1,COc1ccc(OC)c(S(=O)(=O)N(C)CC(=O)Nc2ccccc2OC)c1,-20.2
2,CN(C(=O)c1cc(COc2ccc(F)c(F)c2)on1)C1CCOC1 (stereo not drawn),-13.1
3,CN(CC(=O)Nc1ccc(Cl)c(C(F)(F)F)c1)C(=O)c1cn2ccccc2n1,-61.9
4,Cc1cccc2cc(-c3nc4c(C)cccn4c3NCc3ccco3)c(=O)[nH]c12,-11.5
5,CN1CCN(C(=O)c2cnn(-c3ccccc3)c2NC(=O)c2ccc([N+](=O)[O-])cc2)CC1,-51.6
6,CC1Cc2ccccc2N1C(=O)c1cc2sccc2n1Cc1ccc(F)cc1 (stereo not drawn),12.3
7,Cn1c(=O)c([N+](=O)[O-])c(NCC2CCCO2)c2ccccc21 (stereo not drawn),0.511
8,CN1c2ccccc2C(C)(C)C12C=Cc1cc(O)ccc1O2 (stereo not drawn),-5.61
9,COc1ccc(NC(=O)NCCCN2CCN(c3cc(C)ccc3C)CC2)cc1,-92.2
10,CCOC(=O)N1CCC(Nc2c(-c3ccccc3)c(=O)c2=O)CC1,-23.2
11,CCOc1ccc(/C=C/c2[nH]c(=O)[nH]c(=O)c2[N+](=O)[O-])cc1,8.01
12,Cc1ccn2c(Nc3ccccc3)c(-c3ccccn3)nc2c1,-10.8
13,COc1ccc(CN2CCC(n3nccc3NC(=O)C3CCCC3)CC2)c(OC)c1,-73.2
14,CCOC(=O)C(CC)(CCC(=O)O)c1csc(Nc2ccc(C)cc2)n1 (stereo not drawn),16.5
15,Cc1ccc(C(=O)COC(=O)CNC(=O)Cc2ccccc2)cc1,-2.44
16,CCN(CC)c1ccc2cc(C(N)=O)c(=N)oc2c1,-58.5
17,Cc1cc(C(F)F)n2ncc(C(=O)NCCc3ccc(Cl)cc3)c2n1,-45
18,O=c1cc(-c2ccccc2)oc2ccc(O)cc12,-9.74
19,O=C(NCCCl)C1Cc2c(ccc3ccccc23)O1 (stereo not drawn),7.97
20,OCCCc1nc2ccccc2n1CCOc1ccccc1,-5.7
21,O=C(CC1C(=O)NCCN1Cc1ccc(-c2ccccc2)cc1)NCCCn1ccnc1 (stereo not drawn),14

row,Compound,"hERG current change (%, negative = inhibition) at 10uM [%]"
1,Cn1c(SCC(=O)Nc2nc3ccccc3s2)nnc1-c1ccccc1,10.3
2,Cc1oc(C(C)(C)C)cc1C(N)=O,12.7
3,Cc1c(Cl)cccc1NC(=O)CN1CCN(CCN=CC2=C(O)CC(c3ccccc3)CC2=O)CC1 (stereo not drawn),-19.9
4,CCN(CC)CCc1nc(-c2ccccc2)no1.O=C(O)CC(O)(CC(=O)O)C(=O)O,-10.6
5,COc1ccc(C(=O)N/C(=C\c2cn(S(=O)(=O)N(C)C)c3ccccc23)C(=O)N2CCN(C)CC2)cc1,-50.8
6,Cc1ccc(C(=O)N/C(=C\c2sccc2C)C(=O)NCc2ccncc2)cc1,-30.5
7,O=C(Nc1ccnn1C1CCN(C2CCC2)CC1)c1ccccc1Cl,-63.6
8,CC1(C)CC(=O)C(C=NCC2CCN(C(=S)Nc3cccc(Cl)c3)CC2)=C(O)C1,-62.4
9,CCn1cc(C2=NOC(C(=O)Nc3ccccc3C(=O)OC)C2)c(C)n1 (stereo not drawn),-3.86
10,Cc1c(C)n(C)c2ccc(C(=O)N3CCN(c4ccccc4)CC3)cc12,-5.05
11,Cc1ccc(OCC(=O)N2CCN(C(=O)c3cccs3)CC2)cc1,-34.8
12,CCc1ccc(Nc2cc(C(=O)NCCCN3CCOCC3)c3ccccc3n2)cc1,-35.5
13,CCCn1c(=N)c(C(=O)NCc2ccc3c(c2)OCO3)cc2c(=O)n3cccc(C)c3nc21,-76.5
14,CN(C)CCNc1cnn(-c2ccccc2)c(=O)c1Cl,14.2
15,CN(C)c1ccc(NC(=O)CN2CCN(c3ccc(F)cc3)CC2)cc1,-4.56
16,CSc1cccc(NC(=S)N(CCCN2CCCC2)Cc2cccn2Cc2ccc(Cl)cc2)c1,-28.1
17,COc1ccc(C[C@H]2CN3C(=NC[C@H]3Cc3ccccc3)N2CCNC(=O)CCC2CCCCC2)cc1,-71.9
18,Nc1nnc(CSCc2ccc(Cl)cc2Cl)s1,0.235
19,COc1cc2c(c(OC)c1OC)-c1ccc(O)c(=O)cc1[C@@H](N)CC2,-11.8
20,O=C(c1cc2sccc2n1Cc1ccccc1)N1CCc2ccccc21,-2.82
21,CC(C)(C)n1nc2c(c1NC(=O)c1ccccc1F)CS(=O)C2 (stereo not drawn),15.6
